# In PubChem BioAssay:
# Key:
# [1] = inhibitors of PAF-induced NFkB signaling in CF airway cells, dose response, cell-based, uHTS hits, panel, cytotoxicity readout (AID 624344); conditions: CF bronchial epithelial cells, PAF-induced NFkB reporter inhibition, with PAF, run 1; at 79 µM (top of the series) unless noted
# [2] = as above; conditions: CF bronchial epithelial cells, PAF-induced NFkB reporter inhibition, with PAF, run 2; at 79 µM (top of the series) unless noted
Structure (SMILES),inhibition [1] [%],inhibition [2] [%]
C=C1C(=O)OC2CC1C(O)CC(C)=CCCC(C)=CC(O)CC2C (stereo not drawn),103,110
COc1cc(C2c3cc4c(cc3C3OC(=O)C2C3CO)OCO4)cc(OC)c1OC (stereo not drawn),91.1,94.7
COc1ccc(S(=O)(=O)N2c3cc(C)ccc3OCC2C(C)(C)C)cc1 (stereo not drawn),103,81.9
O=C(NC1CCCC(C(F)(F)F)C1)c1ccc([N+](=O)[O-])o1 (stereo not drawn),97.5,103
Cn1cccc1C(=O)NC(=O)COC(=O)c1ccc(S(C)(=O)=O)c([N+](=O)[O-])c1,92.6,98.1
COc1cccc(-c2ccc3ncnc(NCc4ccc5c(c4)OCO5)c3c2)c1,97.6,113
O=C(Nc1nnc(C(F)(F)F)s1)c1ccc(Br)s1,114,74.5
Nc1nccc(SCc2ccc(Cl)cc2Cl)n1,72.7,74.1
O=C1Cc2c([nH]c3ccc(Br)cc23)-c2ccccc2N1,94.6,80.1
C=CCSc1nc2ccccc2n1C(=O)/C=C/c1ccc(OC)c(OC)c1,115,102
COc1ccc(-c2cc(C(F)(F)F)nc(S(=O)(=O)CCCC(=O)Nc3cccnc3Cl)n2)cc1OC,99.5,99.1
Cc1ccccc1C(=O)N1CCN(c2ccc(NC(=O)c3cccc(OC(C)C)c3)cc2)CC1,89.1,86.4
C[C@]12CCC(O)CC1CCC1C2CC[C@]2(C)C(c3cc(C(F)(F)F)n[nH]3)CCC12 (stereo partly drawn),121,99.6
COc1ccc(/C=N/Nc2nc(-c3cccnc3)nc3ccccc23)cc1OC,108,96.6
COc1cccc(N2CCN(c3c(C#N)c(C(F)(F)F)nn3C)CC2)c1,111,94.2
C=CC[C@]12CC=CC(=O)[C@@]1(O)O[C@H](c1ccc(OC)c(OC)c1)[C@H]2C,110,87.5
O=c1[nH]nc(Sc2ncnc3sccc23)n1CCc1ccccc1,100,105
CC[C@@H](C(=O)[C@@H](C)[C@@H](O)[C@H](C)[C@@H]1O[C@@H]([C@@H](CC)C(=O)O)CC[C@@H]1C)[C@H]1O[C@]2(C=C[C@@H](O)[C@]3(CC[C@@](C)([C@H]4CC[C@](O)(CC)[C@H](C)O4)O3)O2)[C@H](C)C[C@@H]1C,117,107
CN(C)CCCN(C(=O)CCSc1ccccc1)c1nc2cc3c(cc2s1)OCO3,106,116
CC(=O)c1ccc(-n2c(C)c(C(C)=O)c3cc(O)ccc32)cc1,56.2,74.6
CN(c1ncnc(N)c1[N+](=O)[O-])C1CCCCC1,115,102
O=C(Nc1cccnc1)c1sc2cccc(F)c2c1Cl,76.8,92.7

Structure (SMILES),inhibition [1] [%],inhibition [2] [%]
COc1cc(/C=N/NC(=O)Nc2cccc3nsnc23)cc(OC)c1OC,89.7,82.7
CCOc1ccc(CCN2C(=S)N([C@@H](CC(C)C)CN3CCCC3CN3C(=S)NC[C@@H]3CC(C)C)C[C@@H]2Cc2ccc(O)cc2)cc1 (stereo partly drawn),76.2,93.9
O=C1NC(=S)N/C1=C/c1cccnc1,97.5,103
O=c1c(O)c(-c2ccccc2)oc2cc(O)cc(O)c12,103,106
CC1=C(C(=O)OCc2ccc3c(c2)OCO3)C(c2ccc(O)c([N+](=O)[O-])c2)NC(=O)N1 (stereo not drawn),94.5,89
COc1ccc2cc3c(N)nn(C(=O)c4ccc(F)cc4)c3nc2c1,90,96.1
O=C(Nc1cccc(Cl)c1)Nc1cc(S(=O)(=O)N2CCCCC2)ccc1Cl,117,97.2
CCC(CO)Oc1cc(NCc2ccc(Cl)cc2Cl)c2ncn(C(C)C)c2c1 (stereo not drawn),105,109
COc1ccc(C2=Nn3c(nnc3-c3ccccc3OC)SC2)cc1OC1CCOC1 (stereo not drawn),92.2,92.2
O=C(Nc1ccc(OCC(=O)N2CCOCC2)cc1)c1cncc(Br)c1,90.4,98.9
C=CCn1c(Oc2ccccc2F)nc2c1c(=O)n(C)c(=O)n2C,95.6,93.3
CCN1CCN(Cc2ccc(NC(=O)c3ccc(C)c(NC(=O)c4csc(-c5ccncc5)n4)c3)cc2C(F)(F)F)CC1,107,101
COc1ccc(NC(=O)Nc2nnc(-c3ccncc3)s2)cc1,67.9,68.6
COc1cc(CN(C)c2ccc(S(=O)(=O)N3CCCC3)cn2)ccc1OC(F)F,82.4,98.6
O=[N+]([O-])c1ccc(Oc2ccc(F)cc2)c2ccncc12,99.2,97.3
COc1cccc(-c2ccc3ncnc(NCc4cccs4)c3c2)c1,117,99.9
Nc1ncnc(N2CCc3ccccc32)c1[N+](=O)[O-],115,103
O=C(c1cc([N+](=O)[O-])ccc1N1CCOCC1)N1CCN(c2ccccc2)CC1,116,79.6
CC(=O)c1ccc(Nc2ncnc3ccc(Br)cc23)cc1,91.3,98.4
CC1(Cc2cccc(F)c2)C(=O)Nc2ccc(-c3cccnc3)cc21 (stereo not drawn),112,98.2
CC1CCN(CC(CS(=O)(=O)c2ccc([N+](=O)[O-])cc2)N2CCC(C)CC2)CC1 (stereo not drawn),101,104
C=CCn1cnc2c(c1=O)c1nc3ccccc3nc1n2/N=C/c1cc(OC)c(OC)c(OC)c1,109,102
